Measurements taken from PubChem BioAssay AID2501 (Southern Research Specialized Biocontainment Screening …, 2010).
About 1,200 (55%) of roughly 2,200 compounds were called active. The set was probably picked from earlier hits. The list shows a part of the results. Values without a mark were called inactive. Cut-off not given; nearly all actives show IC50 up to about 92 µM.

assay: counter assay for TAg ATPase ADP read-out – biochemical, ADP-Hunter, fluorescence, counter-screen (AID 2501); details: series mostly up to 100 µM; inhibition: at the top concentration;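 further: purified T antigen ATPase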;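 on inhibition: 0% = enzyme with vehicle and 100% = reference inhibitor wells; higher means more inhibition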

For `Nc1ccc2c(c1)Cc1ccccc1-2`, the IC50 was 4.77 µM (active).
In the case of `CN1CCN(/N=C/c2c[nH]c3ccccc23)CC1`, the IC50 is reported as 6.59 µM (active).
In the case of `CCC(C)N1C(=O)NC(=O)C2(Cc3c(ccc4ccccc34)N(C)C2)C1=O` (configuration not stated), the IC50 is reported as 23.3 µM (active).
For `CC1CN=C(Nc2ccc(N(C)C)cc2)S1` (configuration not stated), the IC50 was 7.09 µM (active).
For `O=c1c(O)c(-c2ccc(O)c(O)c2)oc2cc(O)cc(O)c12`, the IC50 was 98.5 µM (active).
In the case of `O=c1cc(-c2ccc(O)c(O)c2)oc2cc(O)cc(O)c12`, the IC50 is reported as 8.07 µM (active).
In the case of `O=c1c2ccccc2[se]n1-c1ccccc1`, the IC50 is reported as 10.9 µM (active).
With `COc1cc(C=C2C(=O)NC(=O)NC2=O)ccc1O` the IC50 was 19.6 µM (active).
For `COc1cc(/C=C2\C(=O)NC(=O)N(CCc3ccc(F)cc3)C2=O)ccc1O`, the IC50 was 6.23 µM (active).
In the case of `CN(C)[C@@H]1C(=O)C(C(N)=O)=C(O)[C@@]2(O)C(=O)C3=C(O)c4c(O)cccc4[C@@](C)(O)[C@H]3[C@H](O)[C@@H]12`, the IC50 is reported as “inactive”.
In the case of `N/C(=N\[N+](=O)[O-])N/N=C/c1ccc(O)cc1`, the IC50 is reported as 2.93 µM (active).
With `CC1=NCCc2c1[nH]c1cc(O)ccc21` the IC50 was 4.35 µM (active).
In the case of `COc1cc2c(cc1O)CC[n+]1cc3c(OC)c(OC)ccc3cc1-2`, the IC50 is reported as 4.22 µM (active).
For `O=c1[nH]c(=S)n(-c2ccccc2F)c(O)c1C=Nc1ccc(N2CCOCC2)cc1`, the IC50 was 5.34 µM (active).
For `CC(C)Nc1ccc(Nc2ccccc2)cc1`, the IC50 was 5.82 µM (active).
With `CCN(CC)c1ccc(N=Cc2c(O)n(-c3ccccc3C)c(=O)[nH]c2=O)cc1` the IC50 was 7.13 µM (active).
For `CCN(CC)c1ccc(N=Cc2c(O)n(-c3cc(OC)ccc3OC)c(=O)[nH]c2=O)cc1`, the IC50 was 6.82 µM (active).
For `Cc1ccccc1-n1c(O)c(C=Nc2ccc(N(C)C)cc2)c(=O)[nH]c1=O`, the IC50 was 5.9 µM (active).
In the case of `NCCc1c[nH]c2ccc(O)cc12`, the IC50 is reported as 10.5 µM (active).
With `N#Cc1c(/N=C/c2c(O)n(Cc3ccco3)c(=O)[nH]c2=O)sc2c1CCCC2` the IC50 was 27.2 µM (active).
In the case of `CNC(C)Cc1ccccc1Sc1ccc(O)cc1` (configuration not stated), the IC50 is reported as 2.47 µM (active).
In the case of `CC(Cc1ccccc1Sc1ccc(O)cc1)N(C)C` (configuration not stated), the IC50 is reported as 1.99 µM (active).
With `O=c1[nH]c(=S)n(C2CC2)c(O)c1/C=N/Nc1ccccc1` the IC50 was 3.94 µM (active).
With `C1=Cc2ccccc2Nc2ccccc21` the IC50 was 4.79 µM (active).
For `Oc1ccc(/C=N/NP(=S)(c2ccccc2)c2ccccc2)cc1O`, the IC50 was 35.3 µM (active).
In the case of `CCN1CCN(c2ccc(N)cc2C)CC1`, the IC50 is reported as 4 µM (active).
In the case of `CCOc1cc(-c2ccc(N)c(OCC)c2)ccc1N`, the IC50 is reported as 1.03 µM (active).

First: O=C1NC(=O)C(=Cc2csc3ccccc23)C(=O)N1
Second: O=C1NC(=O)C(=Cc2ccc(-c3ccccc3[N+](=O)[O-])o2)C(=O)N1
The “inhibition” value of the first is lower: 4.76% for the first, 11.2% for the second.

First: O=C1NC(=O)N(Cc2ccco2)C(=O)/C1=C/c1cccn1CCOc1ccccc1Cl
Second: Cc1cccc(OCCn2cccc2/C=C2/C(=O)NC(=O)N(Cc3ccco3)C2=O)c1
The “inhibition” value of the first is lower: -6.99% for the first, 23.1% for the second.

Compared with `O=C1NC(=S)NC(=O)C1=Cc1ccc2c(c1)CCN2CCCCl`, `CN(C)c1ccc(C=C2C(=O)NC(=S)NC2=O)cc1[N+](=O)[O-]` is lower in “inhibition” value: 8.61% for the first, -11.9% for the second.

Compared with `O=C1NC(=O)N(c2ccccc2)C(=O)/C1=C/c1ccc([N+](=O)[O-])s1`, `O=C1NC(=O)N(c2ccccc2)C(=O)/C1=C\c1ccc([N+](=O)[O-])s1` is higher in “inhibition” value: 6.79% for the first, 18.4% for the second.

Compared with `C=CCN1C(=O)/C(=C/c2cc(C)n(-c3cccnc3)c2C)C(=O)NC1=S`, `Cc1cc(C=C2C(=O)N(C)C(=S)N(C)C2=O)c(C)n1-c1ccncc1` is higher in “inhibition” value: -0.68% for the first, 1.6% for the second.

Going from `CCOc1ccccc1N1C(=O)NC(=O)/C(=C/c2ccc3c4c(cccc24)CC3)C1=O` to `O=C1NC(=O)N(c2ccccc2)C(=O)/C1=C\c1ccc2c3c(cccc13)CC2`, the “inhibition” value falls from 5.91% to 2.57%.

First: COc1ccc(N2C(=O)/C(=C/c3ccc(C)o3)C(=O)NC2=S)c(OC)c1
Second: Cc1ccc(/C=C2\C(=O)NC(=S)N(c3cccc(F)c3)C2=O)o1
The “inhibition” value of the first is lower: -2.21% for the first, 3.87% for the second.

Going from `COc1ccc(CN2C(=O)NC(=O)/C(=C/c3ccc([N+](=O)[O-])o3)C2=O)cc1` to `COc1ccc(CN2C(=O)NC(=O)/C(=C/c3ccoc3)C2=O)cc1`, the “inhibition” value falls from 26.2% to 8.61%.

First: Cc1ccc2c(c1)=C/C(=C\c1c(O)[nH]c(=O)[nH]c1=O)C(=O)N=2
Second: O=c1[nH]c(=O)n(Cc2ccccc2)c(O)c1/C=C1\C=Nc2ccccc21
The “inhibition” value of the first is higher: 1.86% for the first, -2.85% for the second.

First: CCN1C(=O)/C(=C\c2ccc([N+](=O)[O-])s2)C(=O)NC1=S
Second: COc1cccc(N2C(=O)NC(=O)/C(=C\c3ccc([N+](=O)[O-])s3)C2=O)c1
The “inhibition” value of the first is higher: 28.9% for the first, 17.5% for the second.

Going from `O=C1NC(=O)N(c2ccccc2)C(=O)/C1=C\C=C\c1ccccc1` to `Cc1ccc(N2C(=O)NC(=O)/C(=C\C=C\c3ccco3)C2=O)cc1C`, the “inhibition” value rises from 24% to 29.6%.

Compared with `CN(c1ccc(OCC(=O)N2CCN(C/C=C/c3ccccc3)CC2)cc1)S(=O)(=O)c1cccs1`, `CCOc1ccc(N2C(=O)NC(=O)/C(=C\c3ccccc3[N+](=O)[O-])C2=O)cc1` is lower in “inhibition” value: 28.9% for the first, 19.3% for the second.

First: O=c1[nH]sc2cc(F)ccc12
Second: O=C1NC(=S)NC(=O)C1=Cc1ccc(Br)s1
The “inhibition” value of the first is higher: 7.46% for the first, 6.21% for the second.

First: O=C(O)CCC(=O)NCCC1=c2ccccc2=N/C1=C\c1c(O)n(Cc2ccc(F)cc2)c(=S)[nH]c1=O
Second: O=C1NC(=O)N(CCc2ccc(F)cc2)C(=O)/C1=C/c1ccco1
The “inhibition” value of the first is lower: -17.4% for the first, 11.4% for the second.

Compared with `COP(=S)(OC)SCN1C(=O)c2ccccc2C1=O`, `CCN1C(=O)C(=C/C=C/c2ccco2)C(=O)N(CC)C1=S` is lower in “inhibition” value: 1.36% for the first, -52.2% for the second.

Going from `CCc1c(C)nc(N)nc1N1N=C1SC(C(C)=O)C(C)=O` to `CCCCC(=O)N/N=C/c1c(O)n(Cc2ccco2)c(=O)[nH]c1=O`, the “inhibition” value rises from 9.54% to 9.68%.

Compared with `CCCN1CCc2cc(O)cc3c2[C@H]1Cc1ccc(O)c(O)c1-3`, `CN1CCc2cc(O)cc3c2[C@H]1Cc1ccc(O)c(O)c1-3` is higher in “inhibition” value: -61.6% for the first, -56.5% for the second.

Compared with `Oc1cc2c(cc1O)[C@H]1c3ccccc3CN[C@@H]1CC2`, `Oc1ccc(C[C@H]2NCCc3cc(O)c(O)cc32)cc1O` is lower in “inhibition” value: -74.2% for the first, -137% for the second.

Compared with `O=C1NC(=O)N(c2ccc(Br)cc2)C(=O)/C1=C/c1ccsc1`, `COc1ccc(/C=C2/C(=O)NC(=O)N(Cc3ccco3)C2=O)cc1` is higher in “inhibition” value: -9.71% for the first, 9.99% for the second.

Going from `CN1C(=O)NC(=O)/C(=C/c2ccc([N+](=O)[O-])o2)C1=O` to `O=C1NC(=O)C(=Cc2ccc(-c3cc(Cl)ccc3[N+](=O)[O-])o2)C(=O)N1`, the “inhibition” value falls from 6.64% to 2.85%.

Going from `O=C1NC(=O)C(=Cc2ccccc2OCCOc2ccc([N+](=O)[O-])cc2)C(=O)N1` to `O=C1NC(=O)C(=Cc2ccc(OCCOc3ccc([N+](=O)[O-])cc3)cc2)C(=O)N1`, the “inhibition” value falls from 21.8% to -3.74%.

First: CCOc1cccc(OCC)c2c(C)[n+](CC3CCCO3)c(C)c1-2 (configuration not stated)
Second: CCOC(=O)CSCCOc1ccc(C=C2C(=O)NC(=O)NC2=O)cc1OC
The “inhibition” value of the first is lower: -27.2% for the first, -17.2% for the second.

First: Cc1nc2cc([N+](=O)[O-])ccc2c(=O)n1-c1ccc(Br)cc1
Second: O=C1NC(=O)N(c2ccc(Cl)cc2)C(=O)/C1=C\c1ccc(Sc2nc3ccccc3[nH]2)o1
The “inhibition” value of the first is lower: -52.8% for the first, 21.8% for the second.

Compared with `CCCNC(=O)N1C2CCC1CC(O)(c1cccnc1)C2` (configuration not stated), `NC(N)=Nc1ccc2[nH]c3c(c2c1)C[C@@]1(O)[C@H]2Cc4ccc(O)c5c4[C@@]1(CCN2CC1CC1)[C@H]3O5` is higher in “inhibition” value: -23% for the first, 7.88% for the second.

Compared with `Cc1ccccc1-n1c(C)cc(/C=C2/C(=O)NC(=O)N(Cc3ccco3)C2=O)c1C`, `CCN(CC)c1ccc(/C=C2\C(=O)NC(=O)N(Cc3ccco3)C2=O)cc1` is lower in “inhibition” value: 12.9% for the first, 11.5% for the second.

Compared with `C[C@]12CC[C@@H]3c4ccc(O)c(O)c4CC[C@H]3[C@@H]1CC[C@@H]2O`, `O=C(O)c1cccc2c1NC(C(=O)O)C1CC(Sc3ccccc3[N+](=O)[O-])C(Cl)C21` (configuration not stated) is higher in “inhibition” value: -196% for the first, -28.6% for the second.

First: NS(=O)(=O)c1ccc(-c2ccc(C=C3C(=O)NC(=O)NC3=O)o2)cc1
Second: NS(=O)(=O)c1ccc(-c2ccc(C=C3C(=O)NC(=S)NC3=O)o2)cc1
The “inhibition” value of the first is higher: 14% for the first, -13.7% for the second.

Going from `Cc1ccc(N2C(=O)NC(=O)/C(=C/c3ccc(-c4ccc(C(=O)O)c(Cl)c4)o3)C2=O)cc1` to `Cc1cccc(N2C(=O)NC(=O)/C(=C/c3ccc(-c4ccc(C(=O)O)c(Cl)c4)o3)C2=O)c1`, the “inhibition” value falls from 3.2% to -17.8%.

Compared with `C=C1C(=O)O[C@H]2[C@H]1[C@H](OC(=O)CC(=O)O[C@@H]1C[C@@H](C)[C@@H]3C=CC(=O)[C@@]3(C)[C@H]3OC(=O)C(=C)[C@H]13)C[C@@H](C)[C@H]1C=CC(=O)[C@]12C`, `CCN(CC)C(=O)c1ccc2c(c1)C1C(Cl)C(Sc3ccccc3[N+](=O)[O-])CC1C(C(=O)O)N2` (configuration not stated) is lower in “inhibition” value: -28.2% for the first, -62% for the second.

First: CN1C(=O)/C(=C/C=C/c2ccco2)C(=O)NC1=S
Second: CCCCN1C(=O)/C(=C/C=C/c2ccco2)C(=O)NC1=S
The “inhibition” value of the first is higher: 0.73% for the first, -21.3% for the second.

Going from `N#CSCC(=O)N1c2ccccc2CCc2ccccc21` to `O=C1NC(=O)N(c2ccccc2F)C(=O)/C1=C/c1ccc(Sc2nc3ccccc3[nH]2)o1`, the “inhibition” value rises from -23.4% to 11.5%.

Going from `Cc1cc(/C=C2\C(=O)NC(=O)N(c3ccc(Cl)cc3)C2=O)c(C)n1-c1sc2c(c1C#N)CCCC2` to `O=C(O)CCn1cc(C=C2C(=O)NC(=S)NC2=O)c(-c2cccc(Cl)c2)n1`, the “inhibition” value rises from -16.8% to 11.7%.

First: COc1cc2c(cc1OC)-c1c(OC)c(OC)cc3c1[C@H](C2)[N+](C)(C)CC3
Second: COc1cc2c(cc1OC)CC[N+](C)=C2
The “inhibition” value of the first is lower: 6.19% for the first, 10.2% for the second.

With `O=C1NC(=O)C(=Cc2cc3c(cc2[N+](=O)[O-])OCO3)C(=O)N1` the “inhibition” value was -5.04%.

First: C[CH2][Hg][S]c1ccccc1C(=O)O
Second: O=C1NC(=S)NC(=O)C1=Cc1cccn1-c1ccc(O)cc1
The “inhibition” value of the first is lower: 16.9% [at 50 µM] for the first, 20.7% [at 50 µM] for the second.

With `O=C1NC(=O)C(=Cc2ccc(-c3ccc(F)cc3O)o2)C(=O)N1` the “inhibition” value was -9.03% [at 50 µM].
